Results from article PMC4336329 (PLoS ONE, 2015).
The campaign covered roughly 310,000 compounds. About 14,000 (4.5%) showed an effect of 50% or more. Effects have a minus sign here. This excerpt belongs to a sample that is enriched for strong results.

Target: human ether-à-go-go-related gene (hERG) potassium channel (human, UniProt Q12809)
Test: primary screen, population patch clamp on CHO cells stably expressing hERG; higher = less effect of the substance
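Also: peak tail current of the secondary pulse compared with the same well before compound.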

Chain of human ether-à-go-go-related gene (hERG) potassium channel (Q12809 whole entry, looked up): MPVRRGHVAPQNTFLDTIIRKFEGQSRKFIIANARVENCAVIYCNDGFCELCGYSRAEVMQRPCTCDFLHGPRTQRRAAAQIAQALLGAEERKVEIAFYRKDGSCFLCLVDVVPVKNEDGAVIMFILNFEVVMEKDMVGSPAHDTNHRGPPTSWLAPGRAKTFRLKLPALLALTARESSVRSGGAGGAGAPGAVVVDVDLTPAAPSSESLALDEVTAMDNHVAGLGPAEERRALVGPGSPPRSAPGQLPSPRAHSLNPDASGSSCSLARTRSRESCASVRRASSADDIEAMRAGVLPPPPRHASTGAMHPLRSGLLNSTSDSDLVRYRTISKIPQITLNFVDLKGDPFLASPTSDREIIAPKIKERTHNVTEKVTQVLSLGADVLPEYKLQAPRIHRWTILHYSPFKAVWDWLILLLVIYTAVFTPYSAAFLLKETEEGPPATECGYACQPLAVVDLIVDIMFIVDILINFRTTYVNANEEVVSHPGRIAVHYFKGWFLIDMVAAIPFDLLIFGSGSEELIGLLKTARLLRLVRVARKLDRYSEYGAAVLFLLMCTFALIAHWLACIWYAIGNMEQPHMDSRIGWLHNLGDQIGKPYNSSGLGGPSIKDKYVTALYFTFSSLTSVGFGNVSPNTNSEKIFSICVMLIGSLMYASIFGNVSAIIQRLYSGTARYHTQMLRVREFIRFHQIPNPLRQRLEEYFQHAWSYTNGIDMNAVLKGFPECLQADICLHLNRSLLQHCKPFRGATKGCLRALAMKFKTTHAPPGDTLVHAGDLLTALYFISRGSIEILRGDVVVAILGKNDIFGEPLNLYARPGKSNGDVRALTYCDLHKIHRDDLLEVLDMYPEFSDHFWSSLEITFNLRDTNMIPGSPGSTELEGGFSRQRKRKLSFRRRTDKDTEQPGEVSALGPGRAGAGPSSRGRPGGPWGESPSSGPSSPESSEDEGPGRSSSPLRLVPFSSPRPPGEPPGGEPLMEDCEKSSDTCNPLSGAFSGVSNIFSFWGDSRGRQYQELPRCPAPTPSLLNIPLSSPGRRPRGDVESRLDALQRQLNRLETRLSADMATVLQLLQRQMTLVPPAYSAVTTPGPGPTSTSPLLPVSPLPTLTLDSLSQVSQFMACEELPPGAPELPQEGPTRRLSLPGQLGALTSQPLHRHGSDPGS

Row | SMILES | hERG current change (%, negative = inhibition) at 10uM [%]
1 | COc1ccc2[nH]c3c(=O)n(/N=C/c4ccc(OC)c(CN5CCCC5)c4)c(C)nc3c2c1 | -45.3
2 | CC1CCc2c(sc3nc(C4CC4)nc(N4CCN(C(=O)c5ccco5)CC4)c23)C1 (centres unmarked) | -19.2
3 | CC1CCCCN1Cc1c(O)ccc2c(=O)c(-c3nc4ccccc4s3)c(N)oc12 (centres unmarked) | -60.6
4 | OCCC1CN(Cc2cnc(N3CCCC3)s2)CCN1Cc1ccccc1 (centres unmarked) | -0.21
5 | COc1ccc(CNC(C)C2COc3ccccc3O2)c(OC)c1.O=C(O)C(=O)O (centres unmarked) | -63.2
6 | Cc1cccc(S(=O)(=O)N2CCN(Cc3ccc4c(c3)OCO4)CC2)c1 | -35.2
7 | Cc1c(C(=O)N2CCCCC2)c(S(=O)(=O)Nc2cccc(Br)c2)c(C)n1C | -4.02
8 | Cc1ccccc1N1CCN(C2CCCN(C(=O)COc3ccccc3)C2)CC1 (centres unmarked) | -62.7
9 | O=C(CC1C(=O)NCCN1Cc1cccc(F)c1F)NC1CCCCCC1 (centres unmarked) | -10.6
10 | NC(=O)c1ccc(N2CCN(c3ccccc3F)CC2)c([N+](=O)[O-])c1 | -25.5
11 | COCCN(CCOC)c1ncc(Cl)c(C(=O)c2c(C)cc3ccccn23)n1 | -4.6
12 | O=C(O)c1ccc(N2C(=O)CSC2c2cccc([N+](=O)[O-])c2)cc1 (centres unmarked) | 15.5
13 | C=CCn1c2ccccc2c2nnc(SCC(=O)NC(C(=O)OC)C(C)C)nc21 (centres unmarked) | -15.1
14 | O=C(CCC(=O)N1CCSc2ccccc21)NC1CCCCC1 | -2.55
15 | C/C(=N\NC(=O)C(O)c1ccccc1)c1ccc(Br)s1 (centres unmarked) | 1.82
16 | COc1ccc(S(=O)(=O)N2CCCC2C(=O)Nc2nc3c(s2)CCCC3)cc1 (centres unmarked) | -14
17 | C=CCn1c(N/N=C/c2ccc(O)cc2)nc2ccccc2c1=O | -17.9
18 | O=C(CCN1C(=O)c2ccccc2S1(=O)=O)N1CCN(c2ccccc2F)CC1 | -5.02
19 | CN(C)CCCN(Cc1cc2cc3c(cc2[nH]c1=O)OCO3)C(=S)Nc1ccccc1 | -36.6
20 | Cl.O=C(CN1CCCCCC1)N1c2ccccc2Sc2ccc(C(F)(F)F)cc21 | -1.87
21 | CCn1c(SCC(=O)NNC(=O)c2ccc(C)cc2)nnc1-c1ccncc1 | -0.879
22 | CCN1CCN(c2nc(Nc3cccc(OC)c3)nc(N)c2[N+](=O)[O-])CC1 | -73.3

Row | SMILES | hERG current change (%, negative = inhibition) at 10uM [%]
23 | CCCOc1ccc(/C=N/NC(=O)CN2CCCCC2)cc1OCC | -51.4
24 | COc1ccc(OC)c(N2C(=O)NC(=O)C(CCc3ccncc3)(CCc3ccncc3)C2=O)c1 | -41.2
25 | Cc1cc(C)cc(-n2ncc3c2CCCC3NC(=O)C2(C(N)=O)CC2)c1 (centres unmarked) | 13.7
26 | O=C(NCCCN1CCCC1=O)c1ccc(OC(F)(F)F)cc1 | -0.372
27 | CC(C)NC[C@H](O)COc1ccc(CC(N)=O)cc1 | 12.8
28 | COc1ccc(-n2ncc3c2CC(C)(C)CC3NC(=O)CSc2ccccn2)cc1 (centres unmarked) | -68
29 | O=C(COc1ccc2ccccc2c1)N1CCN(c2ccccc2)CC1 | 11.7
30 | O=C(/C=C/c1ccccc1)N(Cc1cccs1)C1CCS(=O)(=O)C1 (centres unmarked) | -30.3
31 | CC(=O)Nc1ccc(C(=O)COC(=O)CCc2ccccc2)c(F)c1 | -2.03
32 | N#Cc1ccccc1CSc1nc(N2CCCCC2)nc(N2CCCCC2)n1 | 5.79
33 | NC(=O)CCC(=O)N1CCCC(C(=O)c2ccc3c4c(cccc24)CC3)C1 (centres unmarked) | 2.05
34 | Cl.OC(COc1ccc(Br)cc1)CN1CCOCC1 (centres unmarked) | -0.178
35 | O=C(COc1c(Br)cc(Br)cc1Br)N/N=C/c1ccco1 | 14.2
36 | O=C(Nc1ccc(S(=O)(=O)N2CCCCCC2)cc1)c1ccco1 | -72.5
37 | Cc1ccc(C)c(NC(=O)C2C3CCCC2C3c2ccccc2)c1 (centres unmarked) | 6.75
38 | COc1cccc(Nc2nc(N)nc(CCl)n2)c1 | 0.476
39 | COc1ccc(C2=NS(=O)(=O)N(C)C(C(=O)NCc3ccc4c(c3)OCO4)=C2)cc1OC | -34.9
40 | COc1ccc(CNCCC(c2ccccc2)C2CCOC(C)(C)C2)cc1 (centres unmarked) | -52.1
41 | CCc1ccc2oc(C(=O)N3CCN(c4ccc(OC)cc4)CC3)cc(=O)c2c1 | -36.7
42 | CCN(C(=O)c1cc2c(=O)[nH]c3ccc(C)cc3c2s1)c1cccc(C)c1 | -0.235
43 | Cc1ccc2c(c1)c1c(n2CC(O)CNC2CCCCC2)CCCC1.Cl (centres unmarked) | -37.4
44 | CS(=O)(=O)N1CCc2cc(C(=O)Nc3ccccc3)ccc21 | -1.25

Row | SMILES | hERG current change (%, negative = inhibition) at 10uM [%]
45 | Cn1c(SCc2ccc(Br)cc2)nnc1-c1ccccn1 | -19.4
46 | Cc1cc(C)cc(OCC(=O)Nc2ccc(N3CCN(C(=O)c4ccco4)CC3)cc2)c1 | -45.8
47 | COc1ccc(-c2nc(CNS(=O)(=O)c3ccc(OC)c(OC)c3)cs2)cc1 | -1.76
48 | OC(CN1CCN(c2ccc(F)cc2)CC1)c1ccc(Cl)cc1 (centres unmarked) | -37.9
49 | O=C(CCN1C(=O)c2ccncc2C1=O)NCc1ccc(Cl)cc1 | -51.9
50 | C=CCn1c(SCC(=O)N2CCN(c3ccccc3)CC2)nnc1-c1ccco1 | -25.7
51 | CCN(CC)C(=O)C1CCCN(c2ccc([N+](=O)[O-])cc2/C=N/NC(=O)c2cccc([N+](=O)[O-])c2)C1 (centres unmarked) | -55.3
52 | COc1ccc(CNC(=O)c2c(C)nc3ccccn23)cc1 | -12.1
53 | CC(C)Oc1ccc(CN2CCC(n3nccc3NC(=O)c3cccnc3)CC2)cc1 | -70.4
54 | CCN(C(=O)Cn1nc(C)c([N+](=O)[O-])c1C)C1CCS(=O)(=O)C1 (centres unmarked) | 24.1
55 | COc1ccc(NC(=O)Cc2nnc(SCC(=O)NC3CCCC3)n2C)cc1 | 15.3
56 | CSCCC(NC(=O)c1cc(S(=O)(=O)N2CCOCC2)ccc1F)c1nc2ccccc2[nH]1 (centres unmarked) | -5.27
57 | O=C(NC1CCCC1)C(c1ccncc1)N(CCCN1CCOCC1)C(=O)c1ccc(-c2ccccc2)[nH]1 (centres unmarked) | -61.1
58 | O=C(Nc1cccnc1)/C(N=Nc1ccc(Cl)c(C(F)(F)F)c1)=C(\O)c1ccccc1 | 29.3
59 | Cc1c(C(=O)N2CCOCC2)[nH]c2ccc(OCc3ccccc3)cc12 | -13.2
60 | CC(C)O.COc1cc(/C=N/NC(=O)c2ccc(O)cc2)ccc1Oc1ccc([N+](=O)[O-])cn1 | -32
61 | CC1(C)CC(=O)C(C=NCC2CCN(C(=S)Nc3cccc(Cl)c3)CC2)=C(O)C1 | -62.4
62 | CCN1CCN(c2nc3ccccc3n3cnnc23)CC1 | -14.8
63 | O=C(O)CCN1C(=O)c2ccc(NC(=O)Cc3ccc(Cl)cc3)cc2C1=O | 3.94
64 | O=C(CN(Cc1ccc(Br)cc1)S(=O)(=O)c1ccccc1)NCc1ccccn1 | -42
65 | COc1ccc([C@H]2CC(=O)C=C(c3cccc(C#N)c3)C2)cc1 | -72.3
66 | O=C(CN1CCC(n2nnc3cc(C(F)(F)F)ccc32)CC1)Nc1ccc2c(c1)OCCO2 | -36.5

Row | SMILES | hERG current change (%, negative = inhibition) at 10uM [%]
67 | COc1ccc(OCC(O)CNCCNc2nccc(C(F)(F)F)n2)cc1 (centres unmarked) | -23.3
68 | CCCc1ccc2oc(C(=O)N3CCC(COC)C3)c(C)c2c1 (centres unmarked) | -38.4
69 | O=C(c1ccco1)N1CCN(S(=O)(=O)/C=C/c2ccccc2)CC1 | -38.3
70 | O=S(=O)(c1ccc(Cl)cc1Cl)N1CCCC1c1cccnc1 (centres unmarked) | 7.32
71 | CN(Cc1ccccc1)C(=O)c1ccc(Cl)c([N+](=O)[O-])c1 | -53.5
72 | OC(COc1cccc2ccccc12)CN1CCN(c2ccc(Cl)cc2)CC1 (centres unmarked) | -3.42
73 | Cc1ccccc1NC(=O)CNC(=O)Cc1cccc2ccccc12 | 1.16
74 | O=C(c1cc(COc2ccc(F)cc2F)on1)N1CCSCC1 | -11.7
75 | O=C(CSc1nc(-c2ccco2)cc(C(F)(F)F)n1)N1CCSCC1 | -19.9
76 | C[C@H]1CN=C(Nc2ccccc2)N1CCC1CCCCC1 | -46.8
77 | COc1ccc(OCCOCCN2CCN(C)CC2)cc1.O=C(O)C(=O)O | -6.29
78 | O=C(C1CC1)N1CCN(c2ccc([N+](=O)[O-])cc2-n2cccc2)CC1 | -31
79 | CCCN(CCC)CCCNC(=S)Nc1ccc2nc(N3CCN(C)CC3)cc(C)c2c1 | 8.86
80 | Cc1n[nH]c(C)c1Sc1ccccc1N=Cc1cc(Cl)cc([N+](=O)[O-])c1O | -10.9
81 | CCOc1ccc(NC(=O)CN2CCN(CC(=O)Nc3ccc(Cl)c(C(F)(F)F)c3)CC2)cc1 | -57
82 | CC1CN(C(=O)/C=C/c2ccccc2[N+](=O)[O-])CC(C)O1 (centres unmarked) | -4.44
83 | Cc1cccc(NC(=O)CSc2nnc(C3CC3)n2CC2CCCO2)c1 (centres unmarked) | -14.9
84 | O=c1[nH]c2ccccc2n1CCCN1CCC(n2c(=O)[nH]c3cc(Cl)ccc32)CC1 | -65.5
85 | Fc1ccccc1COc1ccc(/C=N/n2cnnc2)cc1 | -12.2
86 | Cl.O=C(c1ccco1)N1CCN(C/C=C/c2ccccc2)CC1 | -38
